Results published in the supplement of paper PMC10646978.
± gives the standard deviation.

Legend:
Conditions in all cases: modulator concentration 10 µM
[1] = tested on: RAW-Dual (murine macrophage reporter line); experiment: NF-kB reporter (SEAP) activity fold change vs agonist alone; higher = enhanced NF-kB activity
Procedure, shortened: (§1)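 Compound reached 10 μM final in each well by pin transfer, onto RAW-Dual murine macrophage reporter cells seeded at 50 000 per well in 384-well plates. After 1 hour at 37 °C, the cells were stimulated overnight with a PRR agonist. SEAP in the supernatant was read with QUANTI-Blue at 620 nm absorbance for NF-κB, and Lucia luciferase was read with QUANTI-Luc luminescence for IRF. Each signal was turned into fold change against the mean agonist-only control on the same plate, and two replicate plates were averaged with propagated errors.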

[2] = tested on: RAW-Dual (murine macrophage reporter line); experiment: IRF reporter (Lucia luciferase) activity fold change vs agonist alone; higher = enhanced IRF activity
Procedure, shortened: as §1

[3] = tested on: RAW-Dual (murine macrophage reporter line); experiment: viability score (confluency relative to resting cells, overnight) (fraction); higher = more viable, active = viable (0.7 or more)
Procedure, shortened: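 RAW-Dual macrophages in 384-well plates were incubated overnight with compound, final concentration 10 μM. Confluency images from IncuCyte were processed in IncuCyte software into two masks covering all imaged wells. The viability score is each well's confluency relative to resting cells, and a compound met the cutoff when both masks exceeded 70% of resting cells.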

[4] = agonist: CpG ODN 1826 0.5 ug/mL

Row | SMILES | NF-kB reporter [1, 4] | NF-kB reporter ([1]; agonist: LPS 0.1 ug/mL) | NF-kB reporter ([1]; agonist: MPLA […]) | IRF reporter ([2]; agonist: 3'3'-cGAMP 10 ug/mL) | IRF reporter ([2]; agonist: LPS 0.1 ug/mL) | IRF reporter ([2]; agonist: MPLA […]) | viability score [3]
1 | CC(=O)C(C(=O)Nc1ccc(F)cc1)C(c1ccc(Cl)cc1Cl)C(C#N)C#N (centres undefined) | 0.894 ± 0.054 | 0.93 ± 0.057 | 0.915 ± 0.093 | 0.903 ± 0.04 | 1.1 ± 0.075 | 1.02 ± 0.26 | 1.01 (active)
2 | CCC(=O)Nc1ccc(S(=O)(=O)N2CCCC(Cc3nc(C4CC4)no3)C2)c(C)c1 (centres undefined) | 0.885 ± 0.062 | 0.986 ± 0.1 | 1.01 ± 0.065 | 0.88 ± 0.048 | 1.21 ± 0.26 | 1.38 ± 0.51 | 0.961 (active)
3 | CCC(C(=O)N1CCN(CCn2ccnc2-c2ccccc2)CC1)c1ccccc1 (centres undefined) | 0.982 ± 0.17 | 0.999 ± 0.14 | 1.24 ± 0.076 | 1 ± 0.13 | 1.04 ± 0.24 | 0.956 ± 0.4 | 0.984 (active)
4 | C1=CC2CC1CC2CN1CCC(N2CCCCC2)CC1 (centres undefined) | 0.089 ± 0.0093 | 0.949 ± 0.072 | 1.26 ± 0.13 | 0.578 ± 0.038 | 1.69 ± 0.099 | 1.79 ± 0.17 | 0.989 (active)
5 | CCOC(=O)C1=C(CC)NC2=C(C(=O)CCC2)C1c1ccccc1I (centres undefined) | 0.996 ± 0.11 | 1.02 ± 0.13 | 0.982 ± 0.1 | 0.921 ± 0.032 | 1.27 ± 0.16 | 1.05 ± 0.19 | 0.975 (active)
6 | Cc1ccc(OCC(O)CN2CCCCC2)c(C)c1.Cl (centres undefined) | 0.868 ± 0.15 | 1.05 ± 0.12 | 1.01 ± 0.15 | 0.857 ± 0.056 | 1.21 ± 0.12 | 1.28 ± 0.2 | 0.809 (active)
7 | Cc1ccc(C(=O)c2cc(O)c(O)c([N+](=O)[O-])c2)cc1 | 0.889 ± 0.078 | 1.09 ± 0.056 | 1.07 ± 0.049 | 0.871 ± 0.048 | 0.917 ± 0.081 | 0.946 ± 0.075 | 0.995 (active)
8 | CN(C)c1ncc(NC(=O)c2ccc(Oc3ncccn3)cc2)c(N(C)C)n1 | 0.856 ± 0.086 | 0.953 ± 0.075 | 0.849 ± 0.065 | 0.991 ± 0.053 | 1.2 ± 0.083 | 1.08 ± 0.14 | 0.985 (active)
9 | COC(=O)c1cc(Br)ccc1NC(=O)c1ccccc1 | 1.07 ± 0.17 | 1.02 ± 0.17 | 1.03 ± 0.18 | 1.12 ± 0.045 | 1.24 ± 0.18 | 1.19 ± 0.21 | 0.99 (active)
10 | COC(=O)C1=C(C)NC(C)=C(C(=O)OCCN(C)Cc2ccccc2)C1c1cccc([N+](=O)[O-])c1 (centres undefined) | 0.317 ± 0.079 | 0.753 ± 0.06 | 0.72 ± 0.05 | 0.324 ± 0.028 | 1.14 ± 0.24 | 1.15 ± 0.12 | 0.982 (active)
11 | COCC(=O)Nc1c(C(=O)Nc2ccc(OC(F)(F)F)cc2)oc2ccccc12 | 1.26 ± 0.1 | 1.24 ± 0.098 | 1.22 ± 0.11 | 1.58 ± 0.085 | 1.84 ± 0.17 | 1.85 ± 0.38 | 0.922 (active)
12 | S=c1n(CN2CCOCC2)nc(-c2ccccc2Cl)n1-c1ccccc1 | 1.06 ± 0.059 | 0.985 ± 0.067 | 0.947 ± 0.074 | 0.944 ± 0.047 | 1.32 ± 0.18 | 1.16 ± 0.13 | 0.993 (active)
13 | CC(C)Oc1ccc(C(=O)NC2CCN(c3ncnc4c3CCCC4)CC2)cn1 | 1.15 ± 0.086 | 1.14 ± 0.086 | 0.985 ± 0.031 | 0.939 ± 0.055 | 1.06 ± 0.083 | 1.04 ± 0.11 | 0.997 (active)
14 | CC1=C(C(=O)OCC(F)(F)C(F)(F)F)C(c2ccccc2)NC(=O)N1 (centres undefined) | 0.847 ± 0.052 | 0.975 ± 0.077 | 0.863 ± 0.053 | 1.31 ± 0.05 | 1.34 ± 0.089 | 1.23 ± 0.23 | 0.934 (active)
15 | Clc1ccc(CN2CCN(CCn3ccnc3-c3ccccc3)CC2)cc1 | 0.584 ± 0.055 | 1.29 ± 0.12 | 1.37 ± 0.2 | 0.841 ± 0.042 | 1.27 ± 0.086 | 1.13 ± 0.22 | 0.993 (active)
16 | CC(=O)N(C1=C(Nc2ccccc2)C(=O)c2ccccc2C1=O)c1ccccc1 | 2.44 ± 0.19 | 1.52 ± 0.098 | 2.64 ± 0.16 | 2.12 ± 0.063 | 5.77 ± 0.43 | 3.69 ± 0.39 | 0.334 (inactive)
17 | O=C(CSC1CC(=O)N(c2ccc(C(=O)O)cc2)C1=O)Nc1ccc(Cl)cc1 (centres undefined) | 0.921 ± 0.11 | 0.931 ± 0.16 | 1.05 ± 0.046 | 0.396 ± 0.085 | 0.99 ± 0.045 | 0.982 ± 0.12 | 1 (active)
18 | CCCC1=NN(c2ccc([N+](=O)[O-])cc2)C(=O)C1=CNC1CC1 | 0.833 ± 0.066 | 1.15 ± 0.065 | 0.934 ± 0.056 | 0.999 ± 0.043 | 1.49 ± 0.12 | 1.18 ± 0.2 | 1.01 (active)
19 | Cc1ccc(OCCCOc2cccc3cccnc23)c(C)c1 | 0.854 ± 0.11 | 1.1 ± 0.073 | 1.62 ± 0.11 | 0.932 ± 0.07 | 1.26 ± 0.14 | 2.82 ± 0.39 | 0.895 (active)

Row | SMILES | NF-kB reporter [1, 4] | NF-kB reporter ([1]; agonist: LPS 0.1 ug/mL) | NF-kB reporter ([1]; agonist: MPLA […]) | IRF reporter ([2]; agonist: 3'3'-cGAMP 10 ug/mL) | IRF reporter ([2]; agonist: LPS 0.1 ug/mL) | IRF reporter ([2]; agonist: MPLA […]) | viability score [3]
20 | CC(=NOCON=C(C)c1ccc(Cl)c(Cl)c1)c1ccc(Cl)c(Cl)c1 | 0.944 ± 0.057 | 0.993 ± 0.086 | 0.936 ± 0.07 | 0.974 ± 0.034 | 1.38 ± 0.14 | 1.18 ± 0.1 | 1.01 (active)
21 | Cc1cccc(Cn2c(=O)c3nscc3n(Cc3ccc(F)c(F)c3)c2=O)c1 | 1.14 ± 0.099 | 1.09 ± 0.087 | 1.21 ± 0.11 | 0.997 ± 0.048 | 1.01 ± 0.093 | 0.899 ± 0.22 | 0.995 (active)
22 | FC(F)(F)c1ccc(CN2CCCC(c3nc4ccccc4[nH]3)C2)cc1 (centres undefined) | 0.701 ± 0.27 | 0.876 ± 0.21 | 0.555 ± 0.2 | 0.693 ± 0.32 | 0.829 ± 0.19 | 0.967 ± 0.23 | 0.903 (active)
23 | O=C(NCCN1CCOCC1)c1cc2nc(-c3ccccc3)cc(C(F)(F)F)n2n1 | 0.898 ± 0.078 | 1.06 ± 0.091 | 0.933 ± 0.061 | 0.607 ± 0.033 | 1.09 ± 0.098 | 1.01 ± 0.09 | 1 (active)
24 | CCN(CC)CCOCCOC(=O)C1(c2ccccc2)CCCC1 [Prestw-387] | 0.668 ± 0.12 | 1.14 ± 0.12 | 0.993 ± 0.12 | 0.684 ± 0.019 | 1.03 ± 0.12 | 1.11 ± 0.19 | 0.993 (active)
25 | CCC1(c2cnc[nH]2)Cc2ccccc2C1 | 0.746 ± 0.13 | 1.09 ± 0.17 | 0.862 ± 0.055 | 0.764 ± 0.21 | 1.33 ± 0.14 | 0.787 ± 0.11 | 0.876 (active)
26 | C1N2CN3CN1CN(C2)C3 | 1.07 ± 0.085 | 1.04 ± 0.054 | 1.03 ± 0.033 | 0.961 ± 0.055 | 0.958 ± 0.092 | 0.949 ± 0.076 | 1 (active)
27 | O=c1[nH]c(=O)n(C2CC(O)C(CO)O2)cc1F (centres undefined) | 1.67 ± 0.13 | 0.714 ± 0.057 | 0.978 ± 0.1 | 0.321 ± 0.025 | 0.684 ± 0.14 | 0.545 ± 0.12 | 1.04 (active)
28 | Oc1cccc(C=Nc2ccc(N=Cc3cccc(O)c3O)cc2)c1O | 0.606 ± 0.053 | 0.727 ± 0.069 | 0.783 ± 0.079 | 0.712 ± 0.052 | 0.93 ± 0.2 | 0.922 ± 0.2 | 0.984 (active)
29 | CN1CCN(c2ccc3nc(-c4c(N)c5c(F)cccc5[nH]c4=O)[nH]c3c2)CC1 | 0.277 ± 0.1 | 1.19 ± 0.35 | 1.39 ± 0.59 | 0.0238 ± 0.0011 | 0.491 ± 0.07 | 0.197 ± 0.015 | 0.799 (active)
30 | COc1cc2ncnc(Nc3ccc(F)c(Cl)c3)c2cc1NC(=O)/C=C/CN1CCCCC1 | 0.666 ± 0.32 | 0.936 ± 0.083 | 0.989 ± 0.081 | 0.486 ± 0.026 | 0.958 ± 0.2 | 0.861 ± 0.22 | 0.988 (active)
31 | CCOc1ccc(NC(=O)CC2Nc3cccc4cccc(c34)NC2=O)cc1 (centres undefined) | 0.91 ± 0.066 | 1.01 ± 0.067 | 0.926 ± 0.077 | 0.884 ± 0.049 | 1.31 ± 0.083 | 1.25 ± 0.34 | 0.926 (active)
32 | NC(=O)c1c(NC(=O)CN2C(=O)C(=Cc3ccc(Cl)cc3Cl)SC2=S)sc2c1CCCC2 | 0.936 ± 0.081 | 1.07 ± 0.067 | 0.885 ± 0.058 | 0.841 ± 0.028 | 1.23 ± 0.092 | 1.03 ± 0.29 | 0.997 (active)
33 | CN(C)c1ccc(O)c2c1C[C@H]1C[C@H]3[C@H](N(C)C)C(O)=C(C(N)=O)C(=O)[C@@]3(O)C(O)=C1C2=O.Cl | 0.96 ± 0.072 | 0.927 ± 0.052 | 0.959 ± 0.03 | 1.36 ± 0.37 | 1.04 ± 0.14 | 1.09 ± 0.17 | 0.999 (active)
34 | O=[N+]([O-])c1ccc(Cl)c(C=Nc2cccc3c(N=Cc4cc([N+](=O)[O-])ccc4Cl)cccc23)c1 | 0.841 ± 0.047 | 1.07 ± 0.078 | 0.988 ± 0.086 | 0.816 ± 0.05 | 1.56 ± 0.1 | 1.26 ± 0.13 | 1 (active)
35 | C#Cc1cccc(Nc2ncnc3cc(OCCOC)c(OCCOC)cc23)c1.Cl | 0.511 ± 0.11 | 0.348 ± 0.047 | 0.233 ± 0.014 | 0.292 ± 0.03 | 0.143 ± 0.039 | 0.0986 ± 0.027 | 0.853 (active)
36 | Cc1cc(O)c2c(c1)C(=O)c1cccc(O)c1C2=O | 0.969 ± 0.08 | 1.08 ± 0.1 | 1.1 ± 0.024 | 0.894 ± 0.08 | 0.973 ± 0.1 | 0.953 ± 0.11 | 0.986 (active)
37 | Cc1ccccc1N(CC(=O)NCCSc1ccc(Cl)cc1)S(=O)(=O)c1ccccc1 | 0.66 ± 0.079 | 1.01 ± 0.056 | 0.851 ± 0.056 | 0.64 ± 0.034 | 1.4 ± 0.11 | 1.1 ± 0.13 | 1 (active)
